Most compounds without a hit are left out; they make up all but 8% or so of the library.
HT1080 IDH1KD tx: toxicity to HT-1080 IDH1 knockdown cells (counter line). Potency, µM (titrated, usually from 46.1 µM), inactives show at the top dose activity, negative = toxicity, hits mostly cytotoxic. 360,000 tested, 2% active. AID 686971. HT-1080 IDH1 knockdown viability, ATP luminescence, 48 h;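 also: 0% = DMSO wells and -100% = cell-free medium wells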
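Knockdown cells (IDH1KD HT-1080) received compounds 2 h after plating at 750 cells/well and were kept 48 h at 37 °C in 5% FBS RPMI. A CellTiter-Glo luminescence read gave % activity for curve fitting.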
MCF10A rerep: DNA re-replication induction in MCF 10a cells. MCF 10A DNA re-replication, Hoechst nuclear intensity, 48 h. Potency, µM (top dose mostly 46.1 µM), without a hit: top-dose activity, positive = re-replication, actives largely listed as activators. 350,000 tested, 2.9% active. AID 624296; also: % of control where 0% means no effect; nearly all actives have a fitted effect of over 50% in size
HT1080-NT tox: kills 2HG-producing HT-1080-NT fibrosarcoma cells. HT-1080-NT fibrosarcoma viability, CellTiter-Glo ATP luminescence, 48 h. Potency, µM (series often up to 46.1 µM), for the others: at the highest dose activity, negative = less viability, usual class: cytotoxic. 360,000 tested, 1.6% active. AID 686970;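 also: NT is the 2HG producing partner of a matched IDH1 knockdown line; 0% = DMSO-treated cells and -100% = media-only wells without cells; nearly all actives have a fitted effect of over 55% in size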
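Luminescent CellTiter-Glo readout after 48 hours of compound exposure at 37 degrees C defined viability of HT-1080-NT cells. Activity was normalized to DMSO wells and cell-free media wells; concentration-response curves were fitted and assigned curve classes.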
SW480 rereplic: induces DNA re-replication in SW480 colon adenocarcinoma cells. SW480 DNA re-replication, Hoechst DNA content imaging, 48 h. AID 624297. Potency, µM (series often up to 46.1 µM), for inactives: at the highest dose re-replication activation, most hits filed as activators. 340,000 tested, 1.8% active; also: % of control where 0% means no effect; nearly all actives have a fitted effect of over 55% in size
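Image-based DNA-content assay: after two days of treatment, nuclei were labelled with the DNA dye Hoechst and imaged, and hits were compounds raising the count of nuclei showing high fluorescence intensity.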
KB-V1 cytotox: KB-V1 MDR subline cytotoxicity | KB-V1 MDR cells viability, CellTiter-Glo, 72 h | Potency, µM (highest dose often 46.1 µM), actives largely listed as cytotoxic | 400,000 tested, 3.4% active | AID 1347076; also: % is scaled to controls: 0 for no effect and ±100 for the full control effect; nearly all actives have a fitted effect of over 60% in size
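KB-V1, DMEM (no phenol red) + 10% FBS; cpd pin-transferred, titration series; 72 h, 37 degrees C; CellTiter-Glo, luminescence. Data normalized, curve-fit.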
KB-3-1 cytotox: kills parental KB-3-1 adenocarcinoma cells | KB-3-1 viability, CellTiter-Glo ATP luminescence, 72 h | Potency, µM (titrated, usually from 46.1 µM), usual class: cytotoxic | 400,000 tested, 1.4% active; also: % is scaled to controls: 0 for no effect and ±100 for the full control effect; nearly all actives have a fitted effect of over 60% in size
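Using CellTiter-Glo luminescence, growth of non-resistant KB-3-1 adenocarcinoma cells is assessed 72 h after pin-tool compound addition at 37 °C. Normalized responses across the concentration series yield fitted curves.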
Numbers without * were called inactive; i = inactive; ? = inconclusive; · = no result shown; [ ] = another dose, or the depositor's remark. Calls follow the shape of the dose curve; as a rule, active = well fitted curve in the direction sought with a large enough effect; inconclusive = small, poorly fitted or top-dose-only effect, or another doubt; inactive = no such curve, though single readings can be large; an effect the other way counts as inactive or inconclusive. Potency is read from the fitted curve at half-maximal effect.

SMILES	HT1080 IDH1KD tx	MCF10A rerep	HT1080-NT tox	SW480 rereplic	KB-V1 cytotox	KB-3-1 cytotox
OC(c1ccccc1)C1CN(Cc2ccccc2)CCC1(O)c1ccccc1 (stereo not given)	-8%	4%	-7%	1%	23µM*	i
CC(=O)Nc1ccc(S(=O)(=O)N2CCN(CC(O)COc3ccc4ccccc4c3)CC2)cc1 (stereo not given)	?	-6%	0.71µM*	5%	?	i
COc1ccc(C(=O)NC(=S)N2CCCC2)cc1	9%	0%	15%	-5%	i	i
COC(=O)c1cnc(Nc2nc(C(N)Cc3ccc(Cl)cc3)cs2)nc1C(F)(F)F (stereo not given)	?	·	?	·	i	?
Cc1ccccc1NC(=O)Cc1nc(COC(=O)c2cc(Br)ccc2O)cs1	-17%	16µM*	-1%	-6%	i	i
Cc1cc(C)cc(-n2c(C)nc3cc(C(=O)NCc4ccc(F)cc4)ccc32)c1	·	·	·	·	i	i
Cc1ccccc1-n1c(SCC(=O)N2CCN(c3ccccc3)CC2)nnc1-c1ccncc1	2%	14%	8%	0%	3.7µM*	i
COc1cccc2c1Oc1ncccc1N(C(=O)CCC(=O)NCc1ccc(N(C)C)cc1)C2	·	·	·	·	i	i
Cc1ccccc1C1NC(=O)c2ccccc2O1 (stereo not given)	2%	0%	7%	-5%	i	i
Cc1oc(/N=C/c2cccc([N+](=O)[O-])c2)c(C#N)c1C	5%	4%	0%	-7%	i	i
O=[N+]([O-])c1ccc(NC(=S)NCCc2ccc(Cl)cc2)cc1	?	?	?	11%	16µM*	?
CCN(CC)CCCNC(=O)Cn1nc(N2CCN(c3ccccc3OC)CC2)ccc1=O	·	·	·	·	i	i
CC(CC(=O)Nc1ccc2c(c1)c(=O)n(C)n2-c1ccccc1)c1ccccc1 (stereo not given)	2.9µM*	·	3.7µM*	·	10µM*	4.6µM*
NC(=S)Nc1cccc2cc3ccccc3cc12	2%	?	1%	12µM*	i	i
O=C(NCCCO)/C(=C/c1ccc(-c2cccc([N+](=O)[O-])c2)o1)NC(=O)c1ccccc1	?	1%	-29%	-8%	i	i
CC(C)(C)NC(=O)CCN(/N=C/c1ccc([N+](=O)[O-])o1)C1=NS(=O)(=O)c2ccccc21	?	23µM*	?	13µM*	i	18µM*
COc1ccc(C)cc1/C=C/C(=O)N1CCN(S(=O)(=O)c2cccs2)CC1	1%	·	0%	·	i	i
CCc1cc(Cn2nc(-c3ccccc3)cc2C(=O)NCCOC)on1	8%	0%	8%	-43%	i	i
CCOC(=O)N1CCc2c(sc(NC(=O)CCS(=O)(=O)c3ccccc3)c2C(N)=O)C1	1%	?	1%	-10%	i	i
Cn1nc(N)c2c(-c3ccccc3)c(C#N)c(N)nc21	1%	2%	0%	-3%	i	i
Cc1cccc(-n2ncc3c(Nc4ccc(Oc5ccc(Cl)cc5)cc4)ncnc32)c1	·	·	·	·	i	i
CCn1cc(C(=O)N2CCCC2)c(=O)c2cc(S(=O)(=O)N3CC(C)CC(C)C3)ccc21 (stereo not given)	-7%	-2%	0%	5%	i	i
O=C(O)c1ccc(/C=C/C(=O)c2ccc3c(c2)OCCCO3)cc1	?	?	?	21µM*	?	?
CC(C)c1ccccc1NC(=O)c1ccc(CN(c2ccccc2)S(=O)(=O)c2ccccc2)cc1	·	3%	·	-4%	·	·
CN(C)S(=O)(=O)n1cnc([C@@H]2[C@@H]3C(=O)OC[C@@H]3C[C@]23N=CN(Cc2ccccc2)C3=O)c1	16%	10%	11%	-11%	i	i
SMILES	HT1080 IDH1KD tx	MCF10A rerep	HT1080-NT tox	SW480 rereplic	KB-V1 cytotox	KB-3-1 cytotox
O=C(NC(c1ccc(Cl)cc1)c1cc(Cl)c2cccnc2c1O)c1cccnc1 (stereo not given)	3.3µM*	15µM*	?	2.6µM*	?	?
Cc1nc2ccccn2c1-c1csc(Nc2ccc(C(=O)O)cc2)n1	3.3µM*	12µM*	2.1µM*	12µM*	?	?
CSc1ccc(CN(C)C(=O)COc2ccc(C(=O)c3ccccc3)cc2)cc1	12µM*	13µM*	?	?	9.2µM*	21µM*
O=C(NC1CCCCCC1)c1c2c(nc3ccccc13)CCN(Cc1ccccc1)C2	16%	?	14%	7%	i	i
Cc1cccc(N2CCN(C(=O)C3CCN(S(=O)(=O)Cc4ccccc4)CC3)CC2)c1C	·	·	·	·	i	i
CCCCNC(=S)Nc1ccc(Cl)cc1	-3%	15%	-4%	3%	16µM*	i
Cc1ccc(C)c(Cn2c(=O)n(-c3ccccc3)c(=O)c3c4c(sc32)CCCC4)c1	·	·	·	·	i	i
C[C@@H]1COc2cc(N(C)CCO)ccc2S(=O)(=O)N1	12%	·	19%	·	?	i
Cc1ccc(-n2cc(CNCCn3nc(C)cc3C)c(-c3ccc(F)cc3)n2)cc1	?	?	21µM*	18µM*	i	i
OCCNCC(O)Cn1ccc2ccccc21 (stereo not given)	6%	?	-1%	-17%	?	i
COc1cc(/C=C2/CCC/C(=C\c3cc(O)c(OC)c(Cl)c3)C2=O)cc(Cl)c1O	21µM*	2.1µM*	?	6.5µM*	8.2µM*	?
O=C1c2ccc(-c3ccc(F)cc3OCc3ccccc3)cc2S(=O)(=O)c2cccc(C(=O)N3CCCC3)c21	-7%	?	-4%	0%	i	?
COc1ccc(OC)c(CNC(=O)CSc2c3c(nc4cc(Cl)ccc24)CCCC3)c1	·	·	·	·	i	i
Cc1ccc(-c2nc(N)sc2-c2ccccc2)cc1C	-23%	8.2µM*	-2%	-2%	?	i
CC(=O)c1cccc(-c2cnc3c(NC=O)cc(-c4ccccc4F)cn23)c1	-23%	·	-24%	·	?	i
CC(NCC(O)c1ccc([N+](=O)[O-])cc1)C12CC3CC(CC(C3)C1)C2 (stereo not given)	23µM*	17%	18µM*	2%	i	i
CCCCc1c(C)c2ccc(OC)c(/C(C)=N\O)c2oc1=O	7%	-2%	8%	-51%	5.8µM*	?
CN(C)c1ccc(NS(=O)(=O)c2cc3c4c(c2)CC(=O)N4CCC3)cc1	-2%	16%	3%	-18%	i	i
CCN(C(=O)C(=O)c1c(C)[nH]c2ccccc12)c1ccccc1	·	·	·	·	i	i
CCOc1ccccc1NC(=O)Cn1c(=O)n(Cc2cccs2)c(=O)c2cccnc21	·	·	·	·	i	i
CN(C)CCN(C(=O)c1ccc2ccccc2c1)c1nc2ccc(Br)cc2s1	7%	6%	-1%	-8%	i	i
CCOC(=O)c1c(C)[nH]c(C(=O)COC(=O)c2ccc(O)cc2)c1C	-3%	-13%	-18%	3%	?	i
